# Assay outcomes as filed in PubChem.
# A selection: hits, their analogues and other compounds. The true share with any hit is near 12%.
# HP1b binding inh: HP1-beta chromodomain-methylated histone interaction inhibition; AID 540317; P83916; hit rate 0.56% among 390,000; Potency, µM (titrated, usually from 114 µM), inactives show at the highest dose activity change, negative = inhibition, most hits filed as inhibitors; AlphaScreen HP1-beta / biotin-H3K9me3 peptide binding; also: nearly all actives have a fitted effect of over 70% in size
# Target sequence (P83916 whole entry, looked up): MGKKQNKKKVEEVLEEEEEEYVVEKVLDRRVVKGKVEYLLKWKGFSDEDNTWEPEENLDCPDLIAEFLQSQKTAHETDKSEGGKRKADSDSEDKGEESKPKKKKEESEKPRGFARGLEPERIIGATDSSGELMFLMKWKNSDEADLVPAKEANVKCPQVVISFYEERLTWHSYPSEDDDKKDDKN
#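 Compound inhibition of the preformed complex between 50 nM HP1-beta and 50 nM biotinylated H3K9me3 peptide was read by AlphaScreen. Buffer was PBS pH 7.4 with 0.01% Tween-20. Incubations ran 30 min at room temperature, with 10 ug/mL donor/acceptor beads.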
# JMJD2A Tudor: blocks the human JMJD2A Tudor domain; O75164; AID 504339; AlphaScreen JMJD2A-Tudor / H3K4me3 peptide binding; Potency, µM (titrated, usually from 114 µM), for the others: at the highest dose activity change, negative = inhibition, most hits filed as inhibitors; hit rate 4.4% among 390,000; also: % is scaled to controls: 0 for no effect and ±100 for the full control effect; nearly all actives have a fitted effect of over 50% in size
# BAZ2B inh: inhibitors of human BAZ2B bromodomain; Q9UIF8; AlphaScreen BAZ2B-H3K14Ac peptide displacement; Potency, µM (top dose mostly 114 µM), without a hit: top-dose activity change, negative = inhibition, hits mostly inhibitors; hit rate 4.4% among 360,000; AID 504333; also: % is scaled to controls: 0 for no effect and ±100 for the full control effect; nearly all actives have a fitted effect of over 60% in size
#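 BAZ2B (50 nM) with biotin-H3(5-23)K14Ac peptide (50 nM) in PBS pH 7.4, 0.01% Tween-20, preformed 30 min, then compound 30 min at room temperature; top concentration 110uM. AlphaScreen streptavidin donor/nickel chelate acceptor beads (10 ug/mL final), 20 min dark, signal read.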
# Sfp inh: inhibitors of Bacillus subtilis Sfp phosphopantetheinyl transferase; Biochemical Sfp PPTase activity, qHTS; Potency, µM, for inactives: largest response in the series, negative = inhibition, usual class: inhibitors; hit rate 3.5% among 310,000; AID 1490;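 also: the enzyme is Sfp with the accession as filed and its product quenches rhodamine fluorescence; 0% = enzyme reaction without inhibitor and -100% = no enzyme wells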
#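 Fluorescence-quenching assay with 15 nM Sfp, 5 uM rhodamine-CoA and 12.5 uM BHQ-2-labelled ybbR peptide in pH 7.6 Hepes/MgCl2 buffer. Enzyme was pre-incubated with compound for 15 min at room temperature. Rate was taken from the 30-min fluorescence change (525/598 nm).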
# G9a block: G9a (human) methyltransferase inhibition. G9a H3K9 monomethylation, AlphaScreen, 2 h. Potency, µM (titrated, usually from 102 µM), without a hit: top-dose activity, negative = inhibition, actives largely listed as inhibitors. hit rate 8.8% among 350,000. AID 504332; also: % is scaled to controls: 0 for no effect and ±100 for the full control effect; nearly all actives have a fitted effect of over 75% in size
# Target sequence (Q96KQ7 913-1193 limits assumed): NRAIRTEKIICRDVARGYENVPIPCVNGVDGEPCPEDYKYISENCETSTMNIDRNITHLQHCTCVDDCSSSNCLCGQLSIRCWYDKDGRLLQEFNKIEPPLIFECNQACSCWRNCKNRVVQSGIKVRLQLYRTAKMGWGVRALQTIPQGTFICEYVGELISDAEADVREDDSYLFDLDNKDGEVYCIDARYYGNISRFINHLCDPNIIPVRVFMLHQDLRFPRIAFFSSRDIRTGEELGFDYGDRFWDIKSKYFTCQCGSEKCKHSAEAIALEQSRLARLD
#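 Signal arises when biotinylated H3K9 peptide, once monomethylated, bridges streptavidin donor and antibody-captured acceptor beads. Enzyme at 20 nM was preincubated 15 min with test compounds; peptide 500 nM and SAM 20 uM then reacted for 2 h.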
# PLK1 PBD inh: blocks phosphopeptide binding to human PLK1 polo-box domain. P53350. Plk1 PBD binding of FITC phosphopeptide, fluorescence polarization. Potency, µM, for inactives: max response, negative = inhibition, actives largely listed as inhibitors. hit rate 2.8% among 360,000. AID 720504; also: series mostly up to about 57 µM; % is scaled to controls: 0 for no effect and ±100 for the full control effect; nearly all actives have a fitted effect of over 65% in size
# The depositor's hits bear a star; ? = inconclusive; . = not tested or not shown; [ ] = remark or other dose. Calls follow the shape of the dose curve; as a rule, active = well fitted curve in the direction sought with a large enough effect; inconclusive = small, poorly fitted or top-dose-only effect, or another doubt; inactive = no such curve, though single readings can be large; an effect the other way counts as inactive or inconclusive. Potency is read from the fitted curve at half-maximal effect.
SMILES,HP1b binding inh,JMJD2A Tudor,BAZ2B inh,Sfp inh,G9a block,PLK1 PBD inh
CC(C(=O)Nc1ccccc1-c1ccccc1)N(C)Cc1nc2ccccc2c(=O)[nH]1 (stereo unspecified),?,-32%[11.4 µM],-9%,?,12%,6.7µM*
CC(C)(C)C(=O)/C=c1\s/c(=C\c2ccc(-c3ccc([N+](=O)[O-])cc3)o2)c(=O)n1CC(=O)NC(N)=O,12%,-8%,?,?,45µM*,38%
CC(=O)Nc1c(Br)cc2c(c1Br)Cc1cc([N+](=O)[O-])ccc1-2,36%,-13%,.,.,.,-6%
Cc1nnc(N/N=C\c2ccc(-c3ccccc3[N+](=O)[O-])o2)n1N,-8%,?,71µM*,18µM*,6.3µM*,-17%
CC(=O)N1C(=O)CC(C)N(C(C)=O)c2ccc([N+](=O)[O-])cc21 (stereo unspecified),44%,?,-2%,-4%,20µM*,-12%
COCCn1c(C)cc(/C=C2/NC(=O)N(c3cccc(Cl)c3)C2=O)c1C,8%,-24%,-37%,11%,50µM*,-4%
CCN(CC)CCCn1c2c(c(SCC(=O)Nc3ccc(F)c(F)c3)nc1=O)CCC2,28%,-1%,-5%,.,-43%,-5%
COc1ccccc1Cn1c(CNS(=O)(=O)c2ccccc2Cl)nc2cccnc21,27%[57 µM],-9%,-13%,.,40%[59 µM],.
COc1cc(C)c(CN2CCN(c3ncccn3)CC2)cc1C,?,50µM*,.,.,.,5%
Cc1cc(NC(=O)CCCN2C(=O)/C(=C\c3cccs3)SC2=S)no1,4%,-11%,-4%,0%,-8%,-3%
C[C@H]1CN(S(=O)C(C)(C)C)[C@H](CCO)/C1=C\c1ccccc1 (stereo partly specified),25%,-16%,.,.,.,-23%
CCN(CC)CCCn1c2c(c(SCC(=O)Nc3cc(OC)cc(OC)c3)nc1=O)CCC2,33%,-9%,2%,.,50µM*,-13%
O=C(Nc1cccc(Cl)c1)Nc1csc([N+](=O)[O-])c1,-17%,?,?,-11%,2%[59 µM],-8%
COc1cccc(N2CCN(S(=O)(=O)c3ccc4[nH]c5c(c4c3)CCCC5)CC2)c1,-9%,?,?,.,?,.
Cc1nc2cnc(N(C)C)nc2n(C[C@H]2CCCO2)c1=O,.,.,.,19%,4%[0.501 µM],.
CCO/N=C1\C(=O)N(c2ccccc2)c2ccccc21,-1%,-17%,-18%,7%,-7%,-3%
CC(=O)O[C@H]1C[C@@]2(C)[C@H](C[C@@H](O)[C@H]3[C@@]4(C)CC[C@@H](O)[C@@H](C)[C@H]4CC[C@@]32C)C1=C(CCC=C(C)C)C(=O)O,.,.,.,36%,4%[12.7 µM],.
COC(=O)C1Cc2c([nH]c3ccccc23)CN1C(C)=O (stereo unspecified),-21%,-29%,-34%,-14%,50µM*,-15%
COCCCNCC(=O)Nc1ccc(OC(F)(F)F)cc1,-10%,2.8µM*,?,2%,8.9µM*,4%
Cc1ccc(/C=N/n2c(-c3cccnc3)n[nH]c2=S)s1,-9%,4.5µM*,-7%,35µM*,0.79µM*,-6%
CCCCCC(=O)N(O)C1CC(=O)N(c2ccccc2)C1=O (stereo unspecified),-78%,22µM*,-29%,13µM*,1.4µM*,?
CCc1ccc(-c2cn3c(n2)SCC3)cc1,-1%,-24%,?,9%,45µM*,?
CN(C)c1cccc(S(=O)(=O)N2CCN(S(=O)(=O)c3ccc4c(c3)OCCO4)CC2)c1,.,-23%,.,.,.,.
O=C(CSc1nnnn1-c1ccccc1)NC1CCCc2ccccc21 (stereo unspecified),50%,14%,3%,7%,35µM*,0%
COc1ccc(C(=O)Nc2ccccc2C(=O)N2CCOCC2)cc1OC,-1%,-11%,-1%,9%,-3%,1%
SMILES,HP1b binding inh,JMJD2A Tudor,BAZ2B inh,Sfp inh,G9a block,PLK1 PBD inh
COc1ccccc1CNC(=O)c1ccc2c(c1)N(Cc1ccc(C)cc1)CCS2,39%,-23%,-21%,.,-19%[59 µM],.
COc1ccc(N2CCN(c3nc4ccccc4n3CC(=O)c3ccccc3)CC2)cc1,?,?,?,?,14µM*,-8%
CCc1ccc(CN2CCN(c3ncccn3)CC2)cc1,-21%,20µM*,50µM*,?,6%[0.501 µM],2%
Cc1nn(Cc2ccccc2)c(C)c1CNC(=O)CN=C1NS(=O)(=O)c2ccccc21,23%,-7%,-2%,.,-6%,-3%
Cc1ccc(-c2[nH]ncc2CNCCc2cnn(-c3ccccc3)c2)cc1C,5%,-23%,-39%,79µM*,-35%,-3%
COc1ccccc1N1C(=O)C2ON(c3ccccc3)C(c3ccc(N(C)C)cc3)C2C1=O (stereo unspecified),.,.,35µM*,45µM*,8.9µM*,.
O=C(/C=C/c1ccccc1[N+](=O)[O-])Nc1ccccc1,0%,-1%,-36%,?,?,-3%
O=c1[nH]c2ccccc2nc1Cc1ccc([N+](=O)[O-])cc1,29%,-4%,-1%,9%,50µM*,-22%
Cc1ccc(C(C)C)cc1OCCCCN1CCCC1,?,18µM*,50µM*,?,10µM*,-1%
CCOC(=O)c1ncn2c1C(=O)OC2(C)C,8%,18µM*,?,?,?,-1%
CCS(=O)(=O)N1CCN(C(=O)c2cccc(OC)c2)CC1,28%,-2%,.,15%,6%[59 µM],-1%
Cc1ccc(Cl)cc1NC(=O)CSC1=Nc2ccccc2C2=NC(Cc3ccccc3)C(=O)N12 (stereo unspecified),36%,-10%,-5%,.,23%[59 µM],.
Clc1ccc(C=NN2CCCCCC2)cc1Cl,17%,?,.,.,.,4%
CCOc1cc(N2CCOCC2)c(OCC)cc1NS(=O)(=O)c1ccc2c(c1)CC(=O)N2,.,.,.,.,.,1%
Cc1nn(Cc2ccccc2)c2c1C(c1cccc(Cl)c1)C(C#N)=C(N)O2 (stereo unspecified),-21%,?,?,10%,50µM*,27µM*
Cc1[nH][nH]c(=O)c1C(c1c(C)[nH][nH]c1=O)c1cn(C)c2ccccc12,-19%,?,?,45µM*,.,-18%
C=C(CN(C)C)C(=O)c1ccc(OC2OC(COC(C)=O)C(OC(C)=O)C(OC(C)=O)C2OC(C)=O)cc1 (stereo unspecified),56µM*,89µM*,.,.,.,15µM*
